This is an account of results in PubChem BioAssay (NCI).

Compounds without any hit were thinned out: in the full panel of roughly 79,000, 15% have a hit. Unmarked numbers belong to inactive results. The source made the active and inactive calls. No stated cut-off is given here; in the data, active means growth inhibition above about 70%; inactive means the rest.

A short description of this test: NCI Yeast Anticancer Drug Screen. Data for the rad50EPP+ strain (AID 151).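 Further: 0% = growth of vehicle-treated control cultures.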 Conditions: S. cerevisiae rad50 mutant strain, active compounds read high. As to the method: Growth inhibition of yeast strains with defined genetic alterations is measured as a screen for potential anti-cancer activity. Selected strains with alterations in DNA damage repair or cell cycle control were exposed to compounds and growth inhibition was measured relative to vehicle treated controls. The strain used in this assay is rad50EPP+

Turning to `O=S1(=O)c2ccccc2N=C(c2ccccc2Cl)CC1c1ccc(F)cc1` (stereo not given), the growth inhibition runs as follows: (at 1.2 µM) -23%; (at 3.7 µM) -22%; (at 11.0 µM) 0%; (at 33.0 µM) 15%; (at 100.0 µM) 24%.

In the case of `CN(C)Cc1cccc(CN(C)C)[c]1[Sn]([Br])([c]1ccccc1)[c]1ccccc1`, the growth inhibition is 19% (at 1.2 µM); 32% (at 3.7 µM); 30% (at 11.0 µM); 36% (at 33.0 µM); 39% (at 100.0 µM).

In the case of `O=C(/C=N/O)Nc1cc(Cl)c(Cl)cc1Cl`, the growth inhibition was -17% (at 1.2 µM); 3% (at 3.7 µM); 6% (at 11.0 µM); 51% (at 33.0 µM); 83% (active) (at 100.0 µM).

For the molecule `Clc1nc(C(Cl)Cl)nc2sc3c(c12)CCCC3`, the growth inhibition (at 1.2 µM) was 1%; the growth inhibition (at 3.7 µM) was 0%; the growth inhibition (at 11.0 µM) was 1%; the growth inhibition (at 33.0 µM) was 0%; the growth inhibition (at 100.0 µM) was -2%.

On to `Cc1nc2c(ncn2CCO)c(=O)[nH]1`, for which the growth inhibition (at 1.2 µM) was -11%; the growth inhibition (at 3.7 µM) was 10%; the growth inhibition (at 11.0 µM) is 5%; the growth inhibition (at 33.0 µM) is 3%; the growth inhibition (at 100.0 µM) is 1%.

On to `CN(C)CCN1C(=O)c2cccc3cc([N+](=O)[O-])cc(c23)C1=O`, for which the growth inhibition was 13% (at 1.2 µM); 25% (at 3.7 µM); 28% (at 11.0 µM); 66% (at 33.0 µM); 83% (active) (at 100.0 µM).

In the case of `N#CSC1CCCCNC1=O` (stereo not given), the growth inhibition by setting is: (at 1.2 µM) 6%; (at 3.7 µM) 18%; (at 11.0 µM) 42%; (at 33.0 µM) 70% (active); (at 100.0 µM) 85% (active).

Regarding `Cc1cccc2c1N=C(C(F)(F)F)CC2=O`, the growth inhibition is, setting by setting: (at 1.2 µM) 2%; (at 3.7 µM) 3%; (at 11.0 µM) 10%; (at 33.0 µM) 33%; (at 100.0 µM) 48%.
